DT40 TDP1 no CPT: qHTS for Inhibitors of human tyrosyl-DNA phosphodiesterase 1 (TDP1): qHTS in cells in absence of CPT; DT40 Tdp1-/- hTDP1 cells, no CPT, ATP luminescence, 48 h; Potency, µM (doses to about 46.2 µM), for the others: top-dose activity change, negative = growth inhibition, usual class: inhibitors; 420,000 tested, 15% active; AID 686978, 2013; note: potency is the fitted concentration of half-maximal effect; nearly all actives have a fitted effect of over 55% in size
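Seeded 400 DT40-hTDP1 cells/well (vehicle DMSO, no 20 nM CPT); pinned compounds; ≥48 hr at 37 °C; CellTiter-Glo luminescence as viability measure.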
TDP1 cell CPT: DT40-hTDP1 cell growth loss with CPT; Potency, µM (highest dose often 46.2 µM), without a hit: at the highest dose activity change, negative = growth inhibition, usual class: inhibitors; AID 686979; 420,000 tested, 12% active; chicken DT40 Tdp1-/-;hTDP1 cells + 20 nM CPT, ATP luminescence, 48 h; note: potency is the fitted concentration of half-maximal effect; nearly all actives have a fitted effect of over 55% in size
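Chicken DT40 Tdp1-/- cells complemented with human TDP1, 400 cells/well, exposed to compounds plus 20 nM camptothecin for at least 48 h at 37 C; viability read as ATP content by CellTiter-Glo luminescence.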
HT1080-NT tox: kills 2HG-producing HT-1080-NT fibrosarcoma cells; 360,000 tested, 1.6% active; HT-1080-NT fibrosarcoma viability, CellTiter-Glo ATP luminescence, 48 h; Potency, µM (titrated, usually from 46.1 µM), for the others: at the top dose activity, negative = less viability, most hits filed as cytotoxic;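 note: NT is the 2HG producing partner of a matched IDH1 knockdown line; potency is the fitted concentration of half-maximal effect; 0% = DMSO-treated cells and -100% = media-only wells without cells; nearly all actives have a fitted effect of over 55% in size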
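750 cells/well, RPMI + 5% FBS; 2 h settle, compound pin-transfer, 48 h at 37 degrees C. CellTiter-Glo 10 min RT, luminescence. Normalized to DMSO and media-only wells.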
IL1B secr inh: inflammasome signaling inhibition, IL-1 beta readout; THP-1 LPS/ATP IL-1B secretion, AlphaLISA, 16 h; active compounds read low; activity change, % at 57.5 µM; 360,000 tested, 4.7% active; AID 743279; in the data active = activity change below about -50%; inconclusive = mostly about -30% to -49%
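THP-1 cells pretreated 1 hr with compounds (up to 57.5 uM final), then stimulated with LPS (250 ng/mL final) plus ATP (1.25 mM final); secreted IL-1B measured by AlphaLISA after 16 hr, decreased signal indicating inhibition.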
uPA surface inh: blocks generation of uPA at the cell surface; cell surface uPA generation assay, qHTS; Potency, µM (doses to about 38.3 µM), for the others: at the top dose activity change, negative = inhibition, most hits filed as inhibitors; 330,000 tested, 0.31% active; AID 540303; active = well fitted inhibition curve with a large enough effect; inconclusive = small, poorly fitted or top-dose-only effect; inactive = no such curve, though single readings can be large or run the other way; tested in mouse RAW 264.7 cells; note: potency is the fitted concentration of half-maximal effect; nearly all actives have a fitted effect of over 55% in size
HT1080 IDH1KD tx: kills HT-1080 cells with IDH1 knockdown | HT-1080 IDH1 knockdown viability, ATP luminescence, 48 h | Potency, µM (highest dose often 46.1 µM), for the others: at the highest dose activity, negative = toxicity, usual class: cytotoxic | 360,000 tested, 2% active | AID 686971;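 note: potency is the fitted concentration of half-maximal effect; 0% = DMSO wells and -100% = cell-free medium wells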
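HT-1080-IDH1KD cells (IDH1 knocked down), 750/well in RPMI with 5% FBS, treated with compound 48 h at 37 degrees C. Viability by CellTiter-Glo luminescence, normalised to DMSO and no-cell wells; concentration-response curves classed.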
The depositor's hits bear a star; ? = inconclusive; nt = not tested or not shown; [ ] = remark or other dose. Shown are actives, neighbours in structure and some others; about 19% of the full set was active somewhere. Unless noted, calls come from the whole dose curve; as a rule, active = well fitted curve in the direction sought with a large enough effect; inconclusive = small, poorly fitted or top-dose-only effect, or another doubt; inactive = no such curve, though single readings can be large; an effect the other way counts as inactive or inconclusive. Unless noted, % is set by controls: 0 for no effect and ±100 for the full control effect.

SMILES	DT40 TDP1 no CPT	TDP1 cell CPT	HT1080-NT tox	IL1B secr inh	uPA surface inh	HT1080 IDH1KD tx
Cc1cc(Cl)ccc1NC(=O)CSc1n[nH]c(N)n1	-3%	?	6%	-2	-1%	2%
CN(C)CCNC(=O)Cn1nc(N2CCN(c3ccccc3)CC2)ccc1=O	-14%	-14%	nt	nt	nt	nt
Oc1ccc2ccccc2c1CNc1cnc2ccccc2c1	-28%	-18%	5%	-4	-2%	4%
COC(=O)[C@]12CCCCC=C1N(Cc1ccc(Cl)cc1Cl)C(=O)[C@H](CC(=O)N1CCOCC1)C2	?	?	-15%	-17	nt	-7%
COc1ccccc1/C=N/N1CCN(c2ccc(Cl)cc2)CC1	-17%	-7%	14%	-18	4%	12%
CCc1cc2cc(C)cc(C)c2nc1SCC(=O)N1CCCC1	?	29µM*	1%	3	1%	2%
CCOc1ccccc1N1CC(c2nc3ccccc3n2CCCCOc2ccccc2)CC1=O (stereo not drawn)	-8%	-7%	nt	nt	nt	nt
COc1cccc(CCc2nc3ccccc3c(=O)n2N)c1	21µM*	?	5%	-7	5%	-3%
Cc1ccc(NC(=O)N2CCc3c(sc4c3CCCC4)C2c2ccccc2)cc1F (stereo not drawn)	15µM*	?	nt	nt	nt	nt
CC(C)OCCCNC(=O)C1CCN(S(=O)(=O)N2CCCC2)CC1	-3%	-8%	3%	-9	13%	8%
CCN1C(=O)[C@@H]2[C@@H](c3ccc(-c4ccc(Cl)c(Cl)c4)cc3)N3CCC[C@@]3(C(=O)OC)[C@@H]2C1=O	7.3µM*	8.2µM*	-14%	?	-2%	-15%
O=C(NCc1ccccc1)c1ccc(C(=O)NCc2ccccc2)cc1	3%	-4%	8%	0	7%	5%
COc1ccc(S(=O)(=O)N2CCCCC2)cc1NC(=O)c1ccc2ccccc2n1	13µM*	15µM*	16%	-4	-1%	13%
CCCCCCC(=O)N1C/C=C\C(c2ccc(OC)cc2)N(Cc2ccc(F)cc2)C(=O)C1 (stereo not drawn)	23µM*	?	-3%	-4	-10%	-9%
Cc1cc(C)c(C)c(N=Nc2nc3ccccc3n2C)c1C	23µM*	?	?	?	0%	?
O=C(CCOc1ccccc1)N1CCN(c2ccc(O)cc2)CC1	?	?	1.5µM*	30	1%	4.6µM*
Cc1ccc(S(=O)(=O)CCC(=O)OCC(=O)NC(C)c2ccccc2)cc1 (stereo not drawn)	-25%	-3%	1%	23	6%	-1%
N=C(N)Cc1ccccc1Sc1ccccc1	8.2µM*	9.2µM*	-3%	?	-6%	-18%
Cc1nc2c(-c3ccccc3)c(C)[nH]n2c(=O)c1Cc1ccccc1	?	?	-27%	84	-5%	?
CCCCCCn1c(=O)n2n(c1=O)[C@@H]1CN(S(=O)(=O)c3ccc(C)cc3)C[C@]1(O)[C@@H](OC(=O)Nc1c(C)noc1C)C2	29µM*	?	-1%	-5	nt	-3%
NC(=S)Nc1cccc2cccnc12	-2%	14%	7%	9	-2%	9%
Cc1ccc(NCc2cccn2-c2nnc(N3CCC(C(=O)NCCc4ccc(Cl)cc4)CC3)s2)cc1	13µM*	?	nt	nt	nt	nt
CN(C)S(=O)(=O)c1cccc(NC(=O)CNc2cccc(S(=O)(=O)N3CCCCC3)c2)c1	21µM*	?	-11%	13	nt	-16%
Cc1ccnc2nc(C(=O)OCC(=O)N(CC(C)C)C3CCS(=O)(=O)C3)nn12 (stereo not drawn)	15%	-2%	3%[9.24 µM]	0	7%	-2%
O=c1cc(CSc2nc(NCc3ccccc3)c3ccccc3n2)nc2ccc(Cl)cn12	12µM*	16µM*	4%	11	23%	4%
SMILES	DT40 TDP1 no CPT	TDP1 cell CPT	HT1080-NT tox	IL1B secr inh	uPA surface inh	HT1080 IDH1KD tx
O=C(c1ccc(Cl)cc1)N1CCC(c2ccncc2)CC1	-72%	?	nt	nt	nt	nt
CCCCNC(=O)C1C(c2ccc(C(F)(F)F)cc2)=Nc2ccccc2N1C(=O)c1cccc2ccccc12 (stereo not drawn)	?	?	-20%	40	nt	-18%
CNC(=S)N/N=C/c1ccccc1OCC(=O)O	-9%	0%	19%	22	1%	8%
CCn1c(O)c(N=NC(=O)c2ccc(CSc3nncn3C)cc2)c2ccccc21	15µM*	?	-7%	0	6%	1%
O=C(NCc1ccc(F)c(F)c1)c1ccc(-c2ccc(F)c(F)c2)c2ccoc12	21µM*	18µM*	-24%	?	nt	-12%
CC1=CC(C)(C)N2C(=O)C(=Nc3ccc(O)cc3)c3cccc1c32	3.3µM*	4.1µM*	16µM*	-53*	-6%	26µM*
COc1ccc(C(=O)NN2CCOCC2)cc1	3%	5%	20%	0	3%	26%
Cc1nc2cnc(N3CCN(C)CC3)nc2n(C)c1=O	4%	7%	nt	nt	nt	nt
CCCCCc1nnc(NC(=O)NS(=O)(=O)c2ccc(C)cc2)s1	-16%	-12%	6%	1	2%	0%
O=C(COc1coc(CN2CCc3ccccc3C2)cc1=O)Nc1ccc(F)cc1F	?	-25%	1%	13	0%	-3%
COc1ccc(C(CNC(=O)c2cccc(N(C)C)c2)N2CCCC2)cc1 (stereo not drawn)	?	23µM*	1%	-15	-5%	0%
COc1ccc2c(c1)c(CC(=O)Nc1cccc(F)c1C)c(C)n2C(=O)c1ccc(Cl)cc1	2%	5%	nt	nt	nt	nt
COc1ccc(OC)c(NC(=O)c2c3c(nc4ccccc24)CCC3)c1	-29%	?	1%	30	nt	-11%
O=C1c2ccccc2C(Nc2ccc3c(c2)OCO3)N1Cc1ccc2c(c1)OCO2 (stereo not drawn)	15µM*	?	-27%	-17	-9%	-24%
COCC(=O)N1CCC2(CC1)CCN(c1ccc(-c3ccccc3)cc1)CC2	0.21µM*	?	nt	nt	nt	nt
CCOC(=O)C1=C(C)N(C)C(=O)NC1c1ccccc1OC (stereo not drawn)	-29%	?	21%	34	1%	16%

Screens: PubChem, National Center for Advancing Translational Sciences (NCATS)
